# Test results published in PubChem BioAssay (NCATS).
# “And” between values parts separate entries of the source, which are not always exact repeats. Identical values can stand only once. Inconclusive results are not listed. Where a structure was tested more than once in an assay, its records may differ in their call. The source made the active and inactive calls. Calls follow the shape of the full dose curve.
# How the values were obtained:
# [1] = qHTS drug screen for cell cycle checkpoint inhibitors in PARPi-resistant BRCA-mutant ovarian cancer cell lines. (AID 1963452); conditions: PEO1/OlaR viability, CellTiter-Glo luminescence, 96 h; for Z-AUC: stronger effect = lower value; also: potency is read from the fitted curve at half-maximal effect
# Procedure, shortened: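 PEO1, PEO4 and PEO1/OlaR ovarian cancer cells, 600 per well, exposed 96 h at 37C to a dilution series. Viability read by CellTiter-Glo luminescence, normalized to DMSO and empty wells; activity summarized as Z-AUC.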
# [2] = qHTS for identification of novel therapeutic agents for treatment of microphthalmiaassociated transcription factor (MiT) renal cell carcinoma (RCC) (AID 1963991); conditions: CellTiter-Glo, 48 h, stronger effect = lower value
# Procedure, shortened: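 Three TFE3-fusion RCC cell lines (UOK109, UOK124, UOK145), 500 cells/well, were exposed to the 1912-compound MIPE 4.0 library for 48 hours at 37 C. Viability was read by CellTiter-Glo luminescence, normalised to DMSO (100%) and empty wells (0%), with 11-concentration curve fits.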
# [3] = measured here: PEO1 parental Z-AUC
# [4] = TFE3-RCC UOK109 viability, measured here: UOK109 Z-AUC
# [5] = TFE3-RCC viability, measured here: UOK124 Z-AUC
# [6] = TFE3-RCC viability, measured here: UOK145 Z-AUC
compound,measurement,setting,value
O=C(NC1CC1)c1cccc(-c2ccc3c(NC(=O)C4CC4)n[nH]c3c2)c1,Z-AUC,[1],-1.31 (inactive)
same,Z-AUC,[1]; [3],-0.612
same,Z-AUC,[1]; measured here: PEO4 Z-AUC,-0.0864
CN1C(C(=O)Nc2ccccn2)=C(O)c2sc(Cl)cc2S1(=O)=O,Z-AUC,[1],0.627 (inactive)
same,Z-AUC,[1]; [3],0.551
same,Z-AUC,[1]; measured here: PEO4 Z-AUC,0.669
O=C(Nc1cccc(Nc2ncc(Br)c(NCCc3cnc[nH]3)n2)c1)N1CCCC1,Z-AUC,[1],-0.432 (inactive)
same,Z-AUC,[1]; [3],-0.127
same,Z-AUC,[1]; measured here: PEO4 Z-AUC,-0.522
Oc1cc2c(cc1O)C1c3ccc(O)c(O)c3OCC1(O)C2 (configuration not stated),Z-AUC,[1],1.52 (inactive)
same,Z-AUC,[1]; [3],1.33
same,Z-AUC,[1]; measured here: PEO4 Z-AUC,1.39
c1cc(CN2CCCNCCNCCCNCC2)ccc1CN1CCCNCCNCCCNCC1,Z-AUC,[1],0.916 (inactive)
same,Z-AUC,[1]; [3],0.744
same,Z-AUC,[1]; measured here: PEO4 Z-AUC,1.11
CCN(CC)CCCCNc1ncc2c(n1)N(C)C(=O)N(c1c(Cl)c(OC)cc(OC)c1Cl)C2,Z-AUC,[1],0.806 (inactive)
same,Z-AUC,[1]; [3],1.27
same,Z-AUC,[1]; measured here: PEO4 Z-AUC,0.972
CN(C)CCN1C(=O)c2cccc3cc(N)cc(c23)C1=O,Z-AUC,[1],-0.488 (inactive)
same,Z-AUC,[1]; [3],-0.749
same,Z-AUC,[1]; measured here: PEO4 Z-AUC,-0.88
FC(F)c1nc2ccccc2n1-c1nc(N2CCOCC2)nc(N2CCOCC2)n1,Z-AUC,[1],-1.24 (inactive)
same,Z-AUC,[1]; [3],-1.07
same,Z-AUC,[1]; measured here: PEO4 Z-AUC,-0.858
Oc1ccc(-c2ccc(-c3cc(Nc4cccc(CNC5CC5)c4)n[nH]3)cc2)c(O)c1,Z-AUC,[1],-0.35 (inactive)
same,Z-AUC,[1]; [3],0.119
same,Z-AUC,[1]; measured here: PEO4 Z-AUC,0.0871
CC(C)(N)c1ccc(-c2nc3ccccc3nc2-c2ccccc2)cc1,Z-AUC,[1],0.345 (inactive)
same,Z-AUC,[1]; [3],0.18
same,Z-AUC,[1]; measured here: PEO4 Z-AUC,0.291
C[C@H]1[C@@H](OC(=O)CCC(=O)O)O[C@@H]2O[C@@]3(C)CC[C@@H]4[C@H](C)CC[C@@H]1[C@@]24OO3,Z-AUC,[1],-0.162 (inactive)
same,Z-AUC,[1]; [3],-0.815
same,Z-AUC,[1]; measured here: PEO4 Z-AUC,-0.572
CCc1ccc(C(=O)Nc2cc(CN3CCN(C)CC3)cc(C(F)(F)F)c2)cc1C#Cc1cnc2ccnn2c1,Z-AUC,[1],-0.668 (inactive)
same,Z-AUC,[1]; [3],-1.24
same,Z-AUC,[1]; measured here: PEO4 Z-AUC,-0.914
COc1cc(C[C@@H](CO)[C@H](CO)Cc2ccc(O)c(OC)c2)ccc1O,Z-AUC,[1],0.833 (inactive)
same,Z-AUC,[1]; [3],0.526
same,Z-AUC,[1]; measured here: PEO4 Z-AUC,0.516
C[C@@H](NCc1cc2ccccc2[nH]1)c1cccc2ccccc12,Z-AUC,[1],0.66 (inactive)
same,Z-AUC,[1]; [3],0.376
same,Z-AUC,[1]; measured here: PEO4 Z-AUC,0.0374
Oc1cc(-c2nc(-c3ccccc3)[nH]c2-c2ccncc2)ccc1Cl,Z-AUC,[1],-0.516 (inactive)
same,Z-AUC,[1]; [3],-0.935
same,Z-AUC,[1]; measured here: PEO4 Z-AUC,-1.11
COC(=O)[C@H](CCCN=C(N)N)NS(=O)(=O)c1ccc(C)cc1,Z-AUC,[1],1.53 (inactive)
same,Z-AUC,[1]; [3],1.46
same,Z-AUC,[1]; measured here: PEO4 Z-AUC,1
same,z-score,[2]; [4],0.843
same,z-score,[2]; [5],0.187
same,z-score,[2]; [6],0.701
CCCc1nc(C(C)(C)O)c(C(=O)O)n1Cc1ccc(-c2ccccc2-c2nn[nH]n2)cc1,Z-AUC,[1],0.227 (inactive)
same,Z-AUC,[1]; [3],0.788
same,Z-AUC,[1]; measured here: PEO4 Z-AUC,1.03
same,z-score,[2]; [4],1.09
same,z-score,[2]; [5],0.526
same,z-score,[2]; [6],0.646
O=c1ccn([C@@H]2O[C@H](CO)[C@H](O)[C@@H]2F)c(=O)[nH]1,Z-AUC,[1],0.179 (inactive)
same,Z-AUC,[1]; [3],0.56
same,Z-AUC,[1]; measured here: PEO4 Z-AUC,0.262
Cn1c(Nc2ccc(C(F)(F)F)cc2)nc2cc(Oc3ccnc(-c4ncc(C(F)(F)F)[nH]4)c3)ccc21,Z-AUC,[1],-0.152 (inactive)
same,Z-AUC,[1]; [3],-0.11
same,Z-AUC,[1]; measured here: PEO4 Z-AUC,-1.19
c1ccc(CNc2nc(NCc3ccccc3)c3ccccc3n2)cc1,Z-AUC,[1],0.198 (inactive)
same,Z-AUC,[1]; [3],-0.502
same,Z-AUC,[1]; measured here: PEO4 Z-AUC,-0.739
C[N+](C)([O-])CCNc1ccc(NCC[N+](C)(C)[O-])c2c1C(=O)c1c(O)ccc(O)c1C2=O,Z-AUC,[1],0.909 (inactive)
same,Z-AUC,[1]; [3],-0.431
same,Z-AUC,[1]; measured here: PEO4 Z-AUC,0.857
O=C(CCCCCCC(=O)Nc1cccnc1)NO,Z-AUC,[1],0.519 (inactive)
same,Z-AUC,[1]; [3],0.211
same,Z-AUC,[1]; measured here: PEO4 Z-AUC,0.136
Cn1cc(-c2cnn3c(N)c(Br)c([C@H]4CCCNC4)nc23)cn1,Potency,[1],3.47 µM (active)
same,Z-AUC,[1],-0.529 (inactive)
same,Z-AUC,[1]; [3],0.414 and -1.48
same,Z-AUC,[1]; measured here: PEO4 Z-AUC,0.266 and -1.31
CCOC(=O)[C@@H](N)Cc1ccc(-c2cc(O[C@H](c3ccc(Cl)cc3-n3ccc(C)n3)C(F)(F)F)nc(N)n2)cc1,Z-AUC,[1],-0.389 (inactive)
same,Z-AUC,[1]; [3],-0.62
same,Z-AUC,[1]; measured here: PEO4 Z-AUC,-0.32
Nc1nc(N)c2nc(-c3cccc(O)c3)c(-c3cccc(O)c3)nc2n1,Z-AUC,[1],0.00904 (inactive)
same,Z-AUC,[1]; [3],1.16
same,Z-AUC,[1]; measured here: PEO4 Z-AUC,0.781
CCS(=O)(=O)Nc1ccc2[nH]c(O)c(C(=Nc3ccc(CN4CCCCC4)cc3)c3ccccc3)c2c1,Z-AUC,[1],-1.37 (inactive)
same,Z-AUC,[1]; [3],-1.2
same,Z-AUC,[1]; measured here: PEO4 Z-AUC,-1.32
CC(Cc1ccc(O)c(O)c1)(NN)C(=O)O (configuration not stated),Z-AUC,[1],1.29 (inactive)
same,Z-AUC,[1]; [3],0.784
same,Z-AUC,[1]; measured here: PEO4 Z-AUC,0.906
same,z-score,[2]; [4],0.533
same,z-score,[2]; [5],0.304
same,z-score,[2]; [6],0.315
CCNC(=O)c1cc2c(-c3cc(OCCN4CCCC4)c(Cl)cc3Cl)nc(N)nc2s1,Z-AUC,[1],-0.792 (inactive)
same,Z-AUC,[1]; [3],-0.714
same,Z-AUC,[1]; measured here: PEO4 Z-AUC,-0.886
NC(=O)Nc1cc(-c2ccc(CN3CCOCC3)cc2)sc1C(N)=O,Z-AUC,[1],0.59 (inactive)
same,Z-AUC,[1]; [3],0.476
same,Z-AUC,[1]; measured here: PEO4 Z-AUC,0.41
CC(C)C[C@H](NC(=O)[C@@H](NC(=O)c1cccc(-c2ccccc2)n1)[C@@H](C)O)B(O)O,Potency,[1],0.0601 µM (active)
same,Z-AUC,[1]; [3],-2.93
same,Z-AUC,[1]; measured here: PEO4 Z-AUC,-3.51
O=C1NCCc2[nH]c(-c3ccncc3)cc21,Z-AUC,[1],-1.33 (inactive)
same,Z-AUC,[1]; [3],-1
same,Z-AUC,[1]; measured here: PEO4 Z-AUC,-1.61
CCc1c(O)cc(O)c(C(=O)c2ccc(OCCN3CCOCC3)c(OC)c2)c1CC(=O)N(CCOC)CCOC,Z-AUC,[1],-0.361 (inactive)
same,Z-AUC,[1]; [3],-0.538
same,Z-AUC,[1]; measured here: PEO4 Z-AUC,0.145
Nc1nc(=O)n([C@H]2C[C@H](O)[C@@H](CO)O2)cc1F,Z-AUC,[1],-1.47 (inactive)
same,Z-AUC,[1]; [3],-1.19
same,Z-AUC,[1]; measured here: PEO4 Z-AUC,-0.999
CN1CCc2c(c3ccccc3n2Cc2ccc(C(=O)NO)cc2)C1,Z-AUC,[1],-0.848 (inactive)
same,Z-AUC,[1]; [3],-0.74
same,Z-AUC,[1]; measured here: PEO4 Z-AUC,-1.03
